# From PubChem BioAssay
# Vaccinia mCherry: inhibitors of vaccinia virus infection (mCherry reporter signal); Potency, µM (top dose mostly 36.5 µM), actives largely listed as inhibitors; hit rate 0.63% among 310,000; Vaccinia virus mCherry reporter infection, fluorescence; calls by dose curve; tested in A549 cells; further: nearly all actives have a fitted effect of over 35% in size
# HCV inhibitor: blocks hepatitis C virus; Huh7.5.1 HCVcc-Cre infection, luciferase reporter, 44 h; Potency, µM (series often up to 41.8 µM), hits mostly inhibitors; hit rate 3.4% among 340,000; active means well fitted inhibition curve with a large enough effect; inconclusive means small, poorly fitted or top-dose-only effect, or another doubt; inactive means no such curve, though single readings can be large or run the other way
#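 Infectious HCVcc-Cre (~0.5 moi) was added to cells just after compound, with cells seeded 4 h earlier at 1,000 per well. Luciferase activity after 44 h culture reported infection; substrate was incubated 15 min at room temperature before reading.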
# VACV Venus inh: vaccinia inhibition (Venus reporter); Vaccinia virus Venus reporter expression, fluorescence; Potency, µM (titrated, usually from 36.5 µM), usual class: inhibitors; hit rate 0.46% among 330,000; AID 720580; calls by dose curve; tested in A549 cells; further: nearly all actives have a fitted effect of over 30% in size
# Hits are given with their value; - = inactive; ? = inconclusive; . = no result given; [ ] = another dose, or the depositor's remark. Most compounds without a hit are left out; they make up all but 3.3% or so of the library.
SMILES,Vaccinia mCherry,HCV inhibitor,VACV Venus inh
Nc1ccc(C(=O)OCc2ccncc2)cc1[N+](=O)[O-],-,-,-
Cc1ccc(S(=O)(=O)c2ccc([N+](=O)[O-])o2)cc1,?,3.5µM,?
C=C1CCC[C@]2(C)C[C@H]3OC(=O)C(CNC(CC)CO)[C@H]3CC12 (stereo partly drawn),7.08µM,-,7.08µM
Cc1cccc(C)c1NC(=O)CN1CCN(C/C=C/c2ccccc2)CC1,-,.,-
C/C(=N\NC(=S)NC1CCCCC1)c1ccc(Cl)c(Cl)c1,.,-,.
Cc1ccccc1Cn1cc(NC(=O)CCCn2nc([N+](=O)[O-])cc2C)cn1,-,-,-
O=C(NC1CC(=O)N(c2cccc(F)c2)C1)c1ccc(S(=O)(=O)N2CCOCC2)cc1 (stereo not drawn),-,.,-
C=C1NN(Cc2ccc(OC)cc2)C(=O)N1c1ccccc1,-,.,-
O=C(Nc1cccc(C(F)(F)F)c1)c1cc(-c2ccc(Cl)cc2)on1,-,.,-
COc1nc(N2CCOCC2)nc(-n2cccc2)n1,.,0.89µM,.
COc1ccc(-c2noc(-c3ccccc3Cl)n2)cc1OC,-,10µM,-
O=S(=O)(NCc1ccncc1)c1ccc(F)c(F)c1,?,.,-
O=C(NC(=S)Nc1cc([N+](=O)[O-])ccc1O)C1CC1,.,-,.
CC(C)(C)c1ccc(CSc2ccc(S(=O)(=O)N3CCOCC3)cn2)cc1,.,10µM,.
O=c1[nH]c(=O)c2ncn(C3OC(CO)C(O)C3O)c2[nH]1 (stereo not drawn),-,.,-
CCOC(=O)c1c(CN(CC)CC)oc2ccc(OC)cc12,-,-,-
CC(=O)Nc1ccc(/C=C/c2ccnc3ccccc23)cc1,-,.,-
Cc1ccc(C(=O)Nc2cnn(-c3ccc(C(=O)NCc4nc(-c5ccccc5)n[nH]4)cc3)c2)c(C)c1,-,.,-
N#Cc1c(Cl)nsc1NC(=O)c1ccccc1,.,14µM,.
COC(=O)c1cc2c(n1S(=O)(=O)c1ccc(C)cc1)C(=O)C(=O)c1[nH]cc(C(=O)OCc3ccccc3)c1-2,2.2µM,?,2.5µM
COc1ccc(Cn2c(SCC(=O)NCc3ccco3)nc3ccsc3c2=O)cc1,.,2.5µM,.
CS(=O)(=O)N(Cc1ccc(C(=O)N2CCc3ccccc3C2)cc1)c1ccccc1,-,?,-
C=CCNC(=S)N/N=C(\C)c1ccccn1,.,-,.
Cc1ccccc1OCc1nc2ccccc2c(=O)n1/N=C/c1cccc([N+](=O)[O-])c1,-,-,-
O=C(c1cnc(N2CCN(c3ncccn3)CC2)c2ccccc12)N1CCN(c2ncccn2)CC1,-,11µM,-
SMILES,Vaccinia mCherry,HCV inhibitor,VACV Venus inh
CC(=O)c1ccc(NC(=O)CCC(=O)N2CC(C)Oc3ccc(C)cc32)cc1 (stereo not drawn),-,10µM,-
COc1ccccc1/C=N/NC(=O)c1ccc(N(C)S(=O)(=O)c2ccccc2)cc1,.,-,.
CN1CCN(c2ccc(C(F)(F)F)cc2NC(=O)c2ccco2)CC1,-,-,-
O=C(C[N+]12CCCc3cccc(c31)CCC2)c1ccc2ccc3cccc4ccc1c2c34,-,.,-
CCOC(=O)c1c2c(n(-c3ccc(OC)cc3)c1C)C(=O)C(=O)c1ccccc1-2,2.8µM,7.9µM,4.5µM
Cc1csc(NC(=O)CSc2ncnc3c2cnn3-c2ccccc2Cl)n1,?,17.8µM,?
Cc1cccc(NC(=O)C2CCN(S(=O)(=O)c3c(C)nn(C)c3C)CC2)n1,-,25µM,-
O=C(C1CCN(S(=O)(=O)c2ccccc2F)CC1)N1CCN(Cc2ccc3c(c2)OCO3)CC1,.,13µM,.
O=C(Nc1ccc(N2CCN(C(=O)c3ccco3)CC2)c(Cl)c1)c1cc2ccccc2o1,11µM,3.5µM,16µM
COc1ccc(C(C)=O)cc1COc1cccnc1[N+](=O)[O-],-,?,-
CC(C)CNC(=S)N(CCN(C)C)Cc1cc2cc3c(cc2[nH]c1=O)OCCO3,.,-,.
CC(Oc1ccc(F)cc1)C(=O)Nc1nc(-c2ccc(F)cc2)ns1 (stereo not drawn),-,.,-
COc1ccccc1C1CN(Cc2cccc(O)c2)Cc2ccccc2O1 (stereo not drawn),-,.,-
COc1cccc(C2c3c(C)nn(-c4ccc([N+](=O)[O-])cc4)c3N=C3C(=O)Nc4ccccc4N32)c1 (stereo not drawn),-,?,-
CCOC(=O)c1c(C)oc2cc(Cl)c(O)c(CN(C)C)c12,-,?,-
